{"source": "PubChem BioAssay AID1850", "about": "(Southern Research Specialized Biocontainment Screening …, 2009)", "note": "About 1,000 (0.32%) of roughly 310,000 compounds were called active. Only a sample is shown. Potency and affinity values are given separately. Values without a mark were called inactive. No rule for the calls is given here.", "data": [{"test": "PhoP regulon inhibitors, Salmonella typhi PhoP promoter GFP reporter, confirmatory (AID 1850);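 also: 0% = induced wells with vehicle and 100% = uninduced wells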", "details": "fluorescence, 4 h, at 50 µM, stronger effect = higher value", "units": {"inhibition": "%"}, "values": [{"smiles": "O=C(C1CCCN(S(=O)(=O)c2cccc3nonc23)C1)N1CCC(Cc2ccccc2)CC1", "note": "(configuration not stated)", "inhibition": -9.59}, {"smiles": "CS(=O)(=O)c1ccc(Cl)c(C(=O)NC2CCSc3ccccc32)c1", "note": "(configuration not stated)", "inhibition": 12.6}, {"smiles": "COc1ccccc1/C=N/NC(=O)c1ccc(-c2ccccc2)cc1", "inhibition": -0.08}, {"smiles": "COc1ccc(C2CC(=O)C3=C(C2)Nc2ccccc2NC3c2coc3ccccc3c2=O)cc1OC", "note": "(configuration not stated)", "inhibition": -2.61}, {"smiles": "Cc1ccc2nc(C)cc(N/N=C/c3cccc(O)c3)c2c1", "inhibition": -4.26}, {"smiles": "COc1ccc(Nc2cc(C)nc3c(C)cccc23)cc1OC", "inhibition": -3.72}, {"smiles": "COc1cccc2c(N/N=C/c3ccccc3)cc(C)nc12", "inhibition": 0.63}, {"smiles": "COc1ccc(/C=N/Nc2cc(C)nc3ccc(OC)cc23)c(OC)c1", "inhibition": 0.09}, {"smiles": "CC(=O)c1ccc(Nc2cc(C)nc3c(C)cc(C)cc23)cc1", "inhibition": 7.05}, {"smiles": "COc1ccc2nc(C)cc(N/N=C/c3ccc(F)cc3)c2c1", "inhibition": -3.4}, {"smiles": "Cc1ccc(Nc2cc(C)nc3ccccc23)c(C)c1", "inhibition": 10.4}, {"smiles": "Cc1cc(Nc2ccc(C)c(C)c2)c2ccccc2n1", "inhibition": -4.07}, {"smiles": "CCCCOc1ccc(NC(=O)C(=O)NCCCn2ccnc2)cc1", "inhibition": -4.73}, {"smiles": "CC[C@H](C)[C@@H]1NC(=O)c2cc([N+](=O)[O-])cc(F)c2NCCCC[C@@H](C(N)=O)NC(=O)[C@H](CCCCN)NC1=O", "inhibition": 1.42}, {"smiles": "CCOc1ccc(CNc2nnnn2C)cc1OC", "inhibition": -3.66}, {"smiles": "COc1ccc(NS(=O)(=O)c2cccc(NC(=O)NCCCl)c2)cc1", "inhibition": -19.5}, {"smiles": "CC(=O)Nc1ccc(/C=N/N2C(=O)NC(C)(c3ccc(OC(F)F)cc3)C2=O)cc1", "note": "(configuration not stated)", "inhibition": -10}, {"smiles": "Cc1ccc(NC(=O)CSCC(=O)Nc2ncc3c(n2)CC(c2ccco2)CC3=O)cc1", "note": "(configuration not stated)", "inhibition": 2.49}, {"smiles": "CCOc1cc(/C=C2\\CCCC(C(=O)C(F)(F)F)=C2O)ccc1O", "inhibition": -4.72}, {"smiles": "CN(CC(=O)Nc1cccc(F)c1)C(=O)c1ccncc1", "inhibition": -3.54}, {"smiles": "CCOC(=O)N1CCN(C2CCCN(C(=O)c3ccccc3SC)C2)CC1", "note": "(configuration not stated)", "inhibition": 4.8}, {"smiles": "O=C(COc1ccccc1C(=O)c1cnn(-c2ccccc2)c1)Nc1ccccc1", "inhibition": -4.89}, {"smiles": "COc1cc(OC)cc(C(=O)NNC(=O)c2ccc(S(=O)(=O)N(C)c3ccccc3OC)cc2)c1", "inhibition": 15.6}, {"smiles": "Cc1cccc(Nc2cc(C)nc3ccccc23)c1", "inhibition": 5.71}, {"smiles": "Cc1cc(N/N=C/c2ccc(N(C)C)cc2)c2ccccc2n1", "inhibition": 0.75}, {"smiles": "Cc1cc(N/N=C/c2ccccc2O)c2ccccc2n1", "inhibition": -0.61}, {"smiles": "Cc1cc(N/N=C/c2ccc(O)cc2O)c2ccccc2n1", "inhibition": -3.45}, {"smiles": "COc1cccc2c(N/N=C/c3ccc(O)c(O)c3)cc(C)nc12", "inhibition": -4.34}, {"smiles": "COc1ccc(Nc2cc(C)nc3ccccc23)cc1", "inhibition": 13.4}, {"smiles": "Cc1cccc(N2C(=O)C(Oc3ccc(Cl)cc3Cl)C2C(=O)O)c1C", "note": "(configuration not stated)", "inhibition": -8.69}, {"smiles": "Cc1nnc(Cn2cnc3c2c(=O)n(C)c(=O)n3C)o1", "inhibition": 6.26}, {"smiles": "O=C(COc1ccc(/C=N/NC(=O)c2ccncc2)cc1)Nc1ccccc1", "inhibition": -0.13}, {"smiles": "CCOC(=O)c1c(-c2ccccc2)oc2ccc(OCC(O)CN(C)C)cc12", "note": "(configuration not stated)", "inhibition": -1.17}, {"smiles": "CCOC(=O)c1c(-c2ccccc2)oc2ccc(OCC)cc12", "inhibition": -1.51}, {"smiles": "Cc1ccc(-n2ncc3c(SCc4ccccn4)ncnc32)c(C)c1", "inhibition": -1.44}, {"smiles": "c1ccc(Cn2ccc(-c3cnc(-c4ccccc4)s3)n2)cc1", "inhibition": 9.82}, {"smiles": "Nc1[nH]ncc1-c1ccc(F)cc1", "inhibition": -6.64}, {"smiles": "Nc1[nH]ncc1-c1ccc(Cl)cc1", "inhibition": 9.56}, {"smiles": "CCc1nnc(NC(=O)Nc2ccccc2OC)s1", "inhibition": 1.12}, {"smiles": "Cc1cc(C(=O)N/N=C/c2cc(Cl)cc([N+](=O)[O-])c2O)c2ccccc2n1", "inhibition": 15.1}, {"smiles": "O=C(N/N=C/c1cc(Cl)cc([N+](=O)[O-])c1O)NC12CC3CC(CC(C3)C1)C2", "inhibition": 7.74}, {"smiles": "COc1ccc(N2CC(C(=O)N/N=C/c3ccc([N+](=O)[O-])cc3)CC2=O)cc1", "note": "(configuration not stated)", "inhibition": 0.01}, {"smiles": "CCc1ccc(N2CC(C(=O)N/N=C/c3cccc([N+](=O)[O-])c3)CC2=O)cc1", "note": "(configuration not stated)", "inhibition": -13.7}, {"smiles": "CCc1ccc(N2CC(C(=O)N/N=C/c3ccccc3)CC2=O)cc1", "note": "(configuration not stated)", "inhibition": -5.31}, {"smiles": "CC(C)(C)N/N=C/c1cc(Cl)cc([N+](=O)[O-])c1O", "inhibition": -7.27}, {"smiles": "COc1ccccc1/C=N/NC(=O)c1cccc(NC(=O)c2ccccc2C)c1", "inhibition": 8.56}, {"smiles": "COc1ccc(N2CC(C(=O)Nc3ccc([N+](=O)[O-])cc3Br)CC2=O)cc1", "note": "(configuration not stated)", "inhibition": 6.01}, {"smiles": "CCCCNC(=O)CCn1c(=O)c2ccccc2n(Cc2ccc(Cl)cc2)c1=O", "inhibition": 5.58}, {"smiles": "CCOC(=O)C(C)Oc1cccc2c(=O)n(CC(=O)N3CCCc4ccccc43)ccc12", "note": "(configuration not stated)", "inhibition": 2.67}, {"smiles": "COc1ccc(Cn2c(=O)oc3ccc(C)cc32)cc1", "inhibition": 10.7}, {"smiles": "O=C(CSc1ccccc1)Nc1ccc(N2CCOCC2)c(F)c1", "inhibition": -2.5}, {"smiles": "Cc1ccc(CC2C(=O)N(C)C(=O)N(C)C2=O)s1", "inhibition": 5.58}, {"smiles": "CCOc1ccc(N(CC(=O)Nc2ccc(OC)cc2)S(=O)(=O)c2c(C)[nH]c(=O)[nH]c2=O)cc1", "inhibition": -6.24}, {"smiles": "NCCc1nnc(SCC(N)=O)o1", "inhibition": -11.5}, {"smiles": "O=S(=O)(c1ccc(NC(=S)N/N=C/c2ccc(O)c(O)c2)cc1)N1CCOCC1", "inhibition": 9.73}, {"smiles": "O=C(N/N=C/c1cc([N+](=O)[O-])ccc1O)C1C2CCCCC21", "note": "(configuration not stated)", "inhibition": -4.14}, {"smiles": "O=[N+]([O-])c1cc(Cl)cc(/C=N/NC(=S)Nc2cc(S(=O)(=O)N3CCOCC3)ccc2Cl)c1O", "inhibition": -3.6}, {"smiles": "O=C(N/N=C/c1cccc([N+](=O)[O-])c1)c1cccc2cc[nH]c12", "inhibition": -2.43}, {"smiles": "Cc1ccc(NC(=O)CCC(=O)N/N=C/c2cc([N+](=O)[O-])ccc2O)cc1", "inhibition": -3.42}, {"smiles": "O=C(N/N=C/c1ccc([N+](=O)[O-])cc1)c1cccc2cc[nH]c12", "inhibition": 20.2}, {"smiles": "Cc1ccccc1NC(=O)CCC(=O)N/N=C/c1cc([N+](=O)[O-])ccc1O", "inhibition": -5.84}, {"smiles": "O=C(N/N=C/c1cc([N+](=O)[O-])ccc1O)C1CCCCC1", "inhibition": -0.28}, {"smiles": "CCOCCCN(C(=O)Cn1nnc(-c2ccc(C)o2)n1)C(C(=O)NCC1CCCO1)c1ccc(F)cc1", "note": "(configuration not stated)", "inhibition": 5.95}, {"smiles": "CN(C)/C=C1\\C(=O)Oc2ccccc2C1=O", "inhibition": 20.1}, {"smiles": "Cn1c(SCc2cccc(F)c2)nnc1-c1cnccn1", "inhibition": -1.53}, {"smiles": "O=C(NCc1cc(C(F)(F)F)cc(C(F)(F)F)c1)C1CC(c2ccccc2F)=NO1", "note": "(configuration not stated)", "inhibition": -1.16}, {"smiles": "CCOC(=O)N1CCN(C(=O)c2cc3cc(F)ccc3[nH]2)CC1", "inhibition": 7.38}, {"smiles": "CN1CCN(C(=O)c2cc3cc(Cl)ccc3[nH]2)CC1", "inhibition": -3.23}, {"smiles": "CN1CCN(C(=O)c2cc3cc(F)ccc3[nH]2)CC1", "inhibition": 10.7}, {"smiles": "CCOC(=O)N1CCN(C(=O)c2cc3cc(Cl)ccc3[nH]2)CC1", "inhibition": -18}, {"smiles": "COC(=O)c1c(O)cc(C(C)(C)C)n(-c2ccc(F)cc2)c1=O", "inhibition": -3.64}, {"smiles": "Cc1ccc(Cn2c(=N)c(C(=O)NC3CCCC3)cc3c(=O)n4ccccc4nc32)cc1", "inhibition": -16.4}, {"smiles": "O=C(c1ccc(Br)cc1)N1CCN(Cc2ccccc2)CC1", "inhibition": -4.12}, {"smiles": "O=C(CCN1CCN(c2ccccc2)CC1)Nc1ccc(Cl)cc1", "inhibition": 11.6}, {"smiles": "O=C(NCCN1CCN(C(=O)c2ccc(Br)cc2)CC1)c1ccc(Br)cc1", "inhibition": -4.36}, {"smiles": "O=C(CCC(=O)N1CCN(c2ccccc2F)CC1)c1ccc(F)cc1", "inhibition": 4.65}, {"smiles": "COc1ccc(C(=O)CCN2CCN(c3ccccc3F)CC2)cc1", "inhibition": 8.74}, {"smiles": "O=C(CCN1CCN(c2ccc([N+](=O)[O-])cc2)CC1)c1ccc(Cl)cc1", "inhibition": -10.4}, {"smiles": "COc1ccc(C(=O)CCN2CCN(c3ccc(OC)cc3)CC2)cc1", "inhibition": 11.8}, {"smiles": "O=C(CCN1CCOCC1)c1ccc(Br)cc1", "inhibition": 24.1}, {"smiles": "C#Cc1ccc([C@@H]2C=C(C(=O)NCc3ccccc3)O[C@H](OCCCCO)C2)cc1", "inhibition": -19.4}, {"smiles": "CCCCn1c(N)c(N(CCC(C)C)C(=O)c2sc3nc4n(c(=O)c3c2C)CCC4)c(=O)[nH]c1=O", "inhibition": -5.32}, {"smiles": "O=C(Nc1ccnn1C1CCN(CCCc2ccccc2)CC1)c1ccccc1", "inhibition": -0.47}, {"smiles": "O=C(CCN1C(=O)/C(=C/c2cccs2)SC1=S)Nc1ccc(C(=O)O)cc1", "inhibition": 1.33}, {"smiles": "Cc1cc(O)cc(O)c1C(=O)Cc1cscn1", "inhibition": 5.71}, {"smiles": "CCOC(=O)Nc1nc(C)c(C(=O)c2ccc(Cl)cc2)s1", "inhibition": -3.7}, {"smiles": "O=C1c2ccccc2C(=O)N1CCc1ccccc1", "inhibition": 2.79}, {"smiles": "CN1CCN(c2nc(C#N)cc(-c3ccccc3)n2)CC1", "inhibition": 6.67}, {"smiles": "CO[C@@]1(NC(=O)CSCC#N)C(=O)N2C(C(=O)O)=C(CSc3nnnn3C)CS[C@@H]21", "inhibition": -5.33}, {"smiles": "Cn1nnnc1SCC1=C(C(=O)O)N2C(=O)C(NC(=O)C3CC3c3ccccc3)C2SC1", "note": "(configuration not stated)", "inhibition": -4.57}, {"smiles": "CCc1nccn1CCC(=O)N1CCCC(Nc2ccc(F)cc2)C1", "note": "(configuration not stated)", "inhibition": -1.62}, {"smiles": "O=C1Nc2c(c(=O)[nH]c(=O)n2Cc2ccccc2)C1(NS(=O)(=O)c1ccccc1)C(F)(F)F", "note": "(configuration not stated)", "inhibition": -5.69}]}]}
